According to PubChem BioAssay AID602438 (Sanford-Burnham Center for Chemical Genomics, 2012):
About 3,100 (0.86%) of roughly 360,000 compounds were called active.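 How the source made its calls: active means inhibition or corrected inhibition above about 18%, plus a signal ratio from 0.5 to 1.5 (limit read from the data, passing the limit was not always enough); inactive means the rest.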 Only a selection was taken, and actives are over-represented in it overall.

The compounds below were run against Neuropilin-1 (Homo sapiens) (UniProt O14786) (assay: NRP-1/CendR peptide interaction modulators – biochemical, fluorescence polarization, uHTS, primary screen (AID 602438)). Conditions: FAM-RPARPAR peptide binding to NRP-1, fluorescence polarization; at 25 µM; hits give high values.
Neuropilin-1 (Homo sapiens), sequence (O14786 whole entry, looked up): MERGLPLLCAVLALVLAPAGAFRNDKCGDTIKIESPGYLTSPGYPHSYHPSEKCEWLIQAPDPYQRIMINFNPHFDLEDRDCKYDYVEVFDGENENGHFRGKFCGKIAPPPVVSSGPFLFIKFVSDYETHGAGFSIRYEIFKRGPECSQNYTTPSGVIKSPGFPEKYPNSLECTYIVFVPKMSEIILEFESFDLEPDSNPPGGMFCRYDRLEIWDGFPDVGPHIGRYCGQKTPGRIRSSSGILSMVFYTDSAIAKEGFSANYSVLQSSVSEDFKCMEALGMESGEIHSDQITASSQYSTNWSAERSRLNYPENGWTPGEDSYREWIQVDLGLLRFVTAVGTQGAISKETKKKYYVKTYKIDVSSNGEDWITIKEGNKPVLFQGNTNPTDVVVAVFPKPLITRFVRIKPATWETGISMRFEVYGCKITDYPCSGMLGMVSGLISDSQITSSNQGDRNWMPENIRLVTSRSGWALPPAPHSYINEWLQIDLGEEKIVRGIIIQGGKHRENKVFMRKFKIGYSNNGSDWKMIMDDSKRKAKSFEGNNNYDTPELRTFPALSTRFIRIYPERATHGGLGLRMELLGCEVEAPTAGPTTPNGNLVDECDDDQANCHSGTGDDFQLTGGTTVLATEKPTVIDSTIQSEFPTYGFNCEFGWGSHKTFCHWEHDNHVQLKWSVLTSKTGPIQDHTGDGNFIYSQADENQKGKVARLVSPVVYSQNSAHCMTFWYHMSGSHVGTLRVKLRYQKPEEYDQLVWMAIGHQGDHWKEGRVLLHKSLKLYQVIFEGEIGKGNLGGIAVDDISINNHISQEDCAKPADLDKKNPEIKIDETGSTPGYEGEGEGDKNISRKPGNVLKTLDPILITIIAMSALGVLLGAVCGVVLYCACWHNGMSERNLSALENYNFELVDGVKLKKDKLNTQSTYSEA
With `Cc1ccc(Cn2nnnc2CN2CCC(n3nnc4ccccc43)CC2)cc1` the inhibition was 25.7% (active).
With `CCCCCCN=C(CC)c1c(O)n(CCCC)c(=O)[nH]c1=O` the inhibition was -5.7% (inactive).
In the case of `COC(=O)C1=C(c2ccc(C(C)=O)cc2)C[C@@H]2CC[C@H]1N2C(=O)NCCNC(C)=O`, the inhibition is reported as 34.8% (active).
For `CCOC(=O)[C@]12Cc3ccccc3[C@H]1N(C1CCCCC1)C(=O)c1cc(OC)ccc12`, the inhibition was 2.7% (inactive).
In the case of `O=c1[nH]c2ccccc2n1C1CCN(C(c2ccnc3ccccc23)c2nnnn2Cc2ccccc2)CC1` (stereo not given), the inhibition is reported as 6.4% (inactive).
With `CC(=O)c1c(O)n(C2CCCCCC2)c(=O)[nH]c1=O` the inhibition was -12.9% (inactive).
`COC(=O)C1=C(c2ccc3ccccc3c2)C[C@@H]2CC[C@H]1N2C(=O)NCCO` was tested, and the inhibition was -3.3% (inactive).
With `CC(C)c1ccc(OCC(=O)N2CCCN(C)CC2)cc1` the inhibition was 28.1% (active).
With `CN(C)P(=S)(Nc1ccccc1)C(Cl)(Cl)Cl` (stereo not given) the inhibition was 7.8% (inactive).
In the case of `CCN1c2nc3c(C)cccn3c(=O)c2CC2(C(=O)N(C)C(=O)N(C)C2=O)C1C` (stereo not given), the inhibition is reported as 10.7% (inactive).
With `COC(=O)C1=C(c2ccccc2)C[C@@H]2CC[C@H]1N2C(=O)N1CCCCC1` the inhibition was 32.5% (active).
For `NCCc1c[nH]c2ccc(O)cc12`, the inhibition was 10.4% (inactive).
In the case of `COc1ccccc1C1=NCc2nnc(CSC)n2-c2ccc(Cl)cc21`, the inhibition is reported as 10.2% (inactive).
In the case of `CC(C)c1ccc(OCC(=O)N2CCN(C)CC2)c(Br)c1`, the inhibition is reported as 13.4% (inactive).
For `CCC(=NCCc1ccccc1)c1c(O)n(C2CCCCC2)c(=O)[nH]c1=O`, the inhibition was 24% (active).
With `COC(=O)[C@@H]1C(OC(=O)c2ccccc2)CC2CCC1N2C` (stereo not given in full) the inhibition was -1.6% (inactive).
`CN1CCN(C(=O)COc2ccc(C(C)(C)C)cc2Br)CC1` was tested, and the inhibition was 10% (inactive).
For `COC(=O)C1=C(c2cccc(OCc3ccccc3)c2)C[C@@H]2CC[C@H]1N2C(=O)NNCc1ccccc1`, the inhibition was 8.8% (inactive).
With `COC(=O)C1=C(c2ccccc2)C[C@@H]2CC[C@H]1N2C(=O)NCc1ccco1` the inhibition was -16.6% (inactive).
`O=c1[nH]c2ccccc2n1C1CCN(C(c2ccccc2)c2nnnn2Cc2ccccc2)CC1` (stereo not given) was tested, and the inhibition was 11.2% (inactive).
For `Cc1ccc(OC(=O)N(C)C[C@@H]2OCc3cnnn3CCCC(=O)N([C@H](C)CO)C[C@@H]2C)cc1`, the inhibition was 9.5% (inactive).
`CCC(C)(O)C(=O)OC1C(=O)OC2CC3C(C)=CC(=O)C(O)C3(C)C3C4(O)OCC23C1C(C)C4O` (stereo not given) was tested, and the inhibition was 9.9% (inactive).
In the case of `CCCCCn1c(=O)c(C(=O)Nc2c(C)n(C)n(-c3ccccc3)c2=O)c(O)c2ccccc21`, the inhibition is reported as 3.5% (inactive).
`Cc1ccc(S(=O)(=O)N(C)c2ccc(C(=O)NCC3(N(C)C)CCCCC3)cc2)cc1` was tested, and the inhibition was -2% (inactive).
In the case of `COC(=O)C1=C(c2cc3ccccc3s2)C[C@@H]2CC[C@H]1N2C(=O)NCCO`, the inhibition is reported as -10.5% (inactive).
